From PubChem BioAssay (Tox21)
Inconclusive results are not listed. The source made the active and inactive calls. Calls follow the shape of the dose curve; as a rule, active = well fitted curve in the direction sought with a large enough effect in the repeat runs; inconclusive = weak or mixed curves; inactive = no such curve, though single readings can be large; an effect the other way counts as inactive or inconclusive.

Experiments:
[1] = qHTS RealTime-Glo MT Cell Viability Assay in HepG2 cells - 8 hour (AID 1224873); details: RealTime-Glo luminescence; series mostly up to 76.8 µM; also: nearly all actives have a fitted effect of over 55% in size
Method in brief: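 HepG2 cells mixed with RealTime-Glo MT reagents (NanoLuc plus cell-permeant prosubstrate) were seeded at 600 cells/well, incubated 5 h at 37 C/5% CO2, then pinned with compounds in DMSO; nonlytic luminescence tracked viability during 40 h treatment.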

[2] = A CellTox Green Cytotoxicity Assay to monitor cytotoxicity in HEK293 cells - 24 hour (AID 1224875); details: CellTox Green fluorescence; series mostly up to 76.8 µM; also: nearly all actives have a fitted effect of over 45% in size; also: potency is read from the fitted curve at half-maximal effect
Method in brief: (§1)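 Nonlytic real-time cytotoxicity: HEK293 + CellTox Green reagent plated, 5 h preincubation, pintool compound addition (23 nL in DMSO), 37 C for 40 h, fluorescence measured at successive time points.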

[3] = A CellTox Green Cytotoxicity Assay to monitor cytotoxicity in HepG2 cells - 16 hour (AID 1224876); details: CellTox Green fluorescence; series mostly up to 76.8 µM; also: nearly all actives have a fitted effect of over 45% in size; also: potency is read from the fitted curve at half-maximal effect
Method in brief: (§2)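 Read-out is fluorescence of a cyanine dye excluded from live cells that stains DNA of dead HepG2 cells, with signal proportional to cytotoxicity. Plates were read at 0, 8, 16, 24, 32 and 40 h after compound addition.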

[4] = qHTS RealTime-Glo MT Cell Viability Assay in HepG2 cells - 32 hour (AID 1224877); details: RealTime-Glo luminescence; series mostly up to 76.8 µM; also: nearly all actives have a fitted effect of over 55% in size; also: potency is read from the fitted curve at half-maximal effect
Method in brief: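 Cell number in HepG2 cultures estimated from NanoLuc luminescence generated by metabolic reduction of a prosubstrate by living cells. The homogeneous, nonlytic format allowed repeated reads at 0, 8, 16, 24, 32 and 40 h of compound exposure.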

[5] = A CellTox Green Cytotoxicity Assay to monitor cytotoxicity in HepG2 cells - 24 hour (AID 1224878); details: CellTox Green fluorescence; series mostly up to 76.8 µM; also: nearly all actives have a fitted effect of over 45% in size; also: potency is read from the fitted curve at half-maximal effect
Method in brief: as §2

[6] = A CellTox Green Cytotoxicity Assay to monitor cytotoxicity in HepG2 cells - 40 hour (AID 1224879); details: CellTox Green fluorescence; series mostly up to 76.8 µM; also: nearly all actives have a fitted effect of over 40% in size; also: potency is read from the fitted curve at half-maximal effect
Method in brief: as §2

[7] = qHTS RealTime-Glo MT Cell Viability Assay in HEK293 cells - 0 hour (AID 1224880); details: RealTime-Glo luminescence; series mostly up to 76.8 µM; also: top concentration of the series differs between compounds; nearly all actives have a fitted effect of over 45% in size
Method in brief: (§3)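 Cells were seeded together with NanoLuc luciferase and a prosubstrate that viable cells reduce to a luciferase substrate. After a 5 h incubation at 37 C/5% CO2, compounds were added and luminescence was measured repeatedly during 40 h of treatment.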

[8] = A CellTox Green Cytotoxicity Assay to monitor cytotoxicity in HEK293 cells - 32 hour (AID 1224881); details: CellTox Green fluorescence; series mostly up to 76.8 µM; also: nearly all actives have a fitted effect of over 40% in size; also: potency is read from the fitted curve at half-maximal effect
Method in brief: as §1

[9] = qHTS RealTime-Glo MT Cell Viability Assay in HEK293 cells - 40 hour (AID 1224874); details: RealTime-Glo luminescence; max response: stronger effect = lower value; also: nearly all actives have a fitted effect of over 50% in size; also: potency is read from the fitted curve at half-maximal effect
Method in brief: as §3

[10] = qHTS RealTime-Glo MT Cell Viability Assay in HEK293 cells - 16 hour (AID 1224872); details: RealTime-Glo luminescence; series mostly up to 76.8 µM; also: nearly all actives have a fitted effect of over 50% in size; also: potency is read from the fitted curve at half-maximal effect
Method in brief: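 Homogeneous bioluminescent viability format in HEK293 cells (600 cells/well). Following 5 h at 37 C/5% CO2, 23 nL compound was pintooled; the signal was measured repeatedly during 40 h incubation.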
% is scaled to controls: 0 for no effect and ±100 for the full control effect.

c1ccc(CNc2ncnc3c2ncn3C2CCCCO2)cc1 (stereo unspecified)
inactive: Potency [1] | Potency [2] | Potency [3] | Potency [4] | Potency [5] | Potency [6] | Potency [7] | Potency [8]

COC(=O)Nc1nc2ccc(C(=O)C3CC3)cc2[nH]1
inactive: Potency [1] | Potency [2] | Potency [3] | Potency [4] | Potency [5] | Potency [7] | Potency [8]
active: Potency [6] 0.848 µM

CCC(Cl)CC(Cl)C(Cl)C(Cl)C(Cl)C(C)Cl (stereo unspecified)
inactive: viability change, negative = cytotoxic [1] 0.0251% [at 15.8 µM] | cytotoxicity increase [3] 7.76% [at 15.8 µM] | activity change, negative = cytotoxic [4] -0.891% [at 15.8 µM] | cytotoxicity [5] 2.51% [at 15.8 µM] | cytotoxicity increase [6] 0.801% [at 15.8 µM]

O=C(C(=O)c1ccco1)c1ccco1
inactive: Potency [1] | Potency [2] | Potency [3] | Potency [4] | Potency [5] | Potency [6] | Potency [7] | Potency [8]

O=C(Oc1ccccc1)c1ccc2ccccc2c1O
inactive: Potency [1] | max response [9] -20.6% | Potency [2] | Potency [4] | Potency [6] | Potency [7] | Potency [8]

ClC1=C(Cl)C1(Cl)Cl
inactive: Potency [10] | Potency [1] | Potency [2] | Potency [4] | Potency [5] | Potency [6] | Potency [7] | Potency [8]

Cc1cc(CCCOc2c(C)cc(-c3noc(C(F)(F)F)n3)cc2C)on1
inactive: Potency [1] | Potency [2] | Potency [3] | Potency [4] | Potency [5] | Potency [6] | Potency [7]

CNS(=O)(=O)c1cc(C(=O)N2CCC(CCN3C4CCC3CC(n3c(C)nc5ccccc53)C4)(c3cccc(F)c3)CC2)c(Cl)cc1F (stereo unspecified)
active: Potency [10] 4.36 µM | Potency [9] 4.36 µM
inactive: Potency [2] | Potency [3] | Potency [5] | Potency [6] | Potency [7] | Potency [8]

CN(C)CC/C=C1\c2ccccc2Sc2ccc(Cl)cc21
active: Potency [9] 23.9 µM | Potency [2] 26.8 µM | Potency [3] 21.3 µM | Potency [4] 23.9 µM | Potency [5] 21.3 µM | Potency [6] 21.3 µM | Potency [8] 26.8 µM

CO[C@@H]1[C@@H](OC)[C@H](C)[C@@](O)(CC(=O)O)O[C@H]1[C@H](C)[C@H]1O[C@@]2(CC[C@@](C)([C@H]3CC[C@@](C)([C@@H]4O[C@@H]([C@H]5O[C@](C)(O)[C@H](C)C[C@@H]5C)C[C@@H]4OC4C[C@H](OC)[C@@H](OC)[C@H](C)O4)O3)O2)C[C@H](O)[C@H]1C (stereo partly specified)
active: Potency [10] 5.35 µM | Potency [9] 2.39 µM | Potency [4] 5.35 µM | Potency [5] 12 µM | Potency [6] 6.74 µM
inactive: Potency [2]

CC(C)COC(=O)c1ccc(O)cc1
inactive: Potency [1] | Potency [3] | Potency [4] | Potency [7]
